Reference: PubChem BioAssay (Tox21)
Results filed as inconclusive are left out. The source made the active and inactive calls. The call rests on the fitted dose curve; in most records, active means well fitted cell-killing curve with a large enough effect in the repeat runs; inconclusive means weak or mixed curves, or effect the other way; inactive means flat fitted curve, though single readings scatter.

Assay: qHTS assay to identify small molecule antagonists of the androgen receptor (AR) signaling pathway using the MDA cell line in the presence of 0.5 nM R1881 - cell viability counter screen (AID 1259242); further: nearly all actives have a fitted effect of over 45% in size
Conditions: MDA-kb2 viability, CellTiter-Fluor protease fluorescence, 16 h; series mostly up to 92.4 µM
Text: U.S. Tox21 Program National Center for Advancing Translational Sciences [NCATS] NIH Chemical Genomics Center [NCGC] U.S. Environmental Protection Agency [EPA] National Institutes of Environmental Health Sciences [NIEHS] National Toxicology Program [NTP] U.S. Food and Drug Administration [FDA] Tox21 Assay Overview: Androgen receptor (AR) is an important member of the nuclear receptor family. Its signaling plays a critical role in AR-dependent prostate cancer and other androgen related diseases. Considerable attention has been given in the past decades to develop methods to study and screen for the environmental chemicals that have the potential to interfere with metabolic homeostasis, reproduction, developmental and behavioral functions. Therefore AR binding assay for screening androgen antagonists can be used to identify potential endocrine disruptors. MDA-kb2 cells (from ATCC, deposited by Wilson et al.) were used to screen for AR inhibitors against Tox21 compound libraries. These cells are human breast carcinoma cells that were stably transfected with a luciferase reporter gene under control of the MMTV promoter that contains response elements for both androgen receptor (AR) and glucocorticoid receptor (GR). The current screening for identification of AR inhibitors against Tox21 libraries used lower concentration of (0.5 nM) R1881 as a stimulator. The cytotoxicity of the Tox21 compound libraries against MDA-kb2 cell line was tested by measuring live-cell protease activity using CellTiter-Fluor assay in the same wells.
Tox21 Assay Protocol Summary: MDA-kb2 cells (cells cultured without CO2) were dispensed at 3,000 cells/well in 4 uL of culture medium into white wall/solid-bottom 1536-well plates (Corning Life Sciences, Corning, NY) using a Multidrop Combi (ThermoFisher Scientific, Waltham, MA) dispenser. After the assay plates were incubated at a 37C and 0% CO2 for 5 hr, 23 nL of compounds dissolved in DMSO, positive controls or DMSO only was transferred to the assay plate by a Pintool station (Kalypsys, San Diego, CA). The transfer of compounds was followed by the addition of 1 uL of 0.5 nM (final concentration) agonist (R1881)/culture medium using a Flying Reagent Dispenser (FRD, Aurora Discovery, San Diego, CA). The plates were incubated at 37C and 0% CO2 for 16 hr. For cytotoxicity assay, 1 uL of CellTiter-Fluor reagent (Promega Corporation, Madison, WI) was added to each well using the FRD and after 30 min incubation at 37C and 0% CO2, The fluorescence intensity was measured using ViewLux plate reader (PerkinElmer, Shelton, CT).

SMILES | outcome
CC(C(=O)c1ccccc1)N(C)C (stereo not given) | inactive
COc1cc(OC)nc(Oc2cccc(Oc3nc(OC)cc(OC)n3)c2C(=O)O)n1 | inactive
ClCC(Cl)(Cl)Cl | inactive
CCCSP(=O)(OCC)Oc1ccc(Br)cc1Cl (stereo not given) | inactive
NC(=S)C(N)=S | inactive
O=C(Cc1ccccc1)OCc1ccccc1 | inactive
O=[N+]([O-])c1ccc2c3c(cccc13)CC2 | inactive
CN1C[C@@H](NS(=O)(=O)N(C)C)C[C@@H]2c3cccc4c3c(cn4C)C[C@H]21 | inactive
CN1CCC(N(Cc2ccccc2)c2ccccc2)CC1 | inactive
O=C(N[C@H]1CN2CCC1CC2)c1cc2ccoc2cn1 | inactive
CCN(CC)CCOC(=O)C(C)(c1ccccc1)c1ccccc1 | inactive
ClC(Cl)Br | inactive
Cc1coc2c1CCC(C)C2 (stereo not given) | inactive
CCOP(=O)(N=C1SCCS1)OCC | inactive
C1CCC(C2CCCCC2)CC1 | inactive
Cc1nnc2n1-c1sc(CCC(=O)N3CCOCC3)cc1C(c1ccccc1Cl)=NC2 | inactive
Nc1cc(Cl)ccc1O | inactive
CCOC(=O)C1(c2ccccc2)CCN(CCc2ccc(N)cc2)CC1 | inactive
O=C1OC(c2ccc(O)c(S(=O)(=O)O)c2)(c2ccc(O)c(S(=O)(=O)O)c2)c2c(Br)c(Br)c(Br)c(Br)c21 | inactive
CC1COC2(c3ccccc3Cl)c3cc(Cl)ccc3NC(=O)CN12 (stereo not given) | inactive

SMILES | outcome
CCN(CC)C(C)C(=O)c1ccccc1 (stereo not given) | inactive
CCOP(=O)(OCC)OP(=O)(OCC)OCC | inactive
ClCCCN1CCN(c2cccc(Cl)c2)CC1 | inactive
CC(C1CC1)C(O)(Cn1cncn1)c1ccc(Cl)cc1 (stereo not given) | inactive
CCCCCCBr | inactive
OCCSCSCCO | inactive
CCC(=O)c1ccccc1 | inactive
O=P(O)(Oc1ccccc1)Oc1ccccc1 | inactive
CCOP(=S)(OCC)Oc1ncn(-c2ccccc2)n1 | inactive
CC(C)NCC(O)c1ccc(N)c(C#N)c1 (stereo not given) | inactive
CC(C)(C)C(=O)C(Oc1ccc(Cl)cc1)n1cncn1 (stereo not given) | inactive
CNC(=O)Oc1ccc(N(C)C)c(C)c1 | inactive
O=C(Oc1ccc(Br)cc1)N1CCN2CCC1CC2 | inactive
CCCCC(=O)Cl | inactive
Cc1ccccc1CO[C@@H]1C[C@@]2(C(C)C)CC[C@]1(C)O2 | inactive
Oc1c(Cl)cccc1Cl | inactive
c1coc(-c2nc3ccccc3[nH]2)c1 | inactive
CNC(=O)Oc1cccc(C(C)C)c1 | inactive
[Cl][Sn]([Cl])([Cl])[Cl] | inactive
C=C(C)CN(CC)c1c([N+](=O)[O-])cc(C(F)(F)F)cc1[N+](=O)[O-] | inactive
